Measurements published in PubChem BioAssay (NCATS).
Values joined by “and” are separate entries in the source; they are usually repeats but may differ in a detail not shown here. Equal values may be shown once. Records with an inconclusive call do not appear. Where a call stands in place of a potency, no number is given. Active and inactive are the calls of the source. Unless noted, the call rests on the fitted dose curve; in most records, active means well fitted curve in the direction sought with a large enough effect; inconclusive means small, poorly fitted or top-dose-only effect, or another doubt; inactive means no such curve, though single readings can be large; an effect the other way counts as inactive or inconclusive.

What was measured:
[1] = NS1 protein of Zika virus - qHTS assay to identify small molecule inhibitors in human HEK 293 cells (AID 1347053); further: nearly all actives have a fitted effect of over 55% in size; further: potency means the concentration at half of the fitted maximal effect
Summary of the method: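 HEK 293 cells pretreated with compound for 1 h, then infected with ZIKV MR766 (MOI 0.5) for 24 h at 37 C. NS1 detected by TR-FRET with two anti-NS1 antibodies; normalized to uninfected (0%) and infected (100%) wells.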

[2] = qHTS for Inhibitors of the Functional Ribonucleoprotein Complex (vRNP) of Lassa (LASV) Arenavirus: LASV Primary Screen - GLuc reporter signal (AID 1347082; calls by dose curve; tested in HEK293 reporter line; further: nearly all actives have a fitted effect of over 60% in size; further: potency means the concentration at half of the fitted maximal effect)
[3] = qHTS for Inhibitors of the Functional Ribonucleoprotein Complex (vRNP) of Lassa (LASV) Arenavirus: Viability assay - alamar blue signal for LASV Primary Screen (AID 1347083; calls by dose curve; tested in HEK293 reporter line; further: series mostly up to about 57 µM; nearly all actives have a fitted effect of over 80% in size)
[4] = qHTS for Inhibitors of the Functional Ribonucleoprotein Complex (vRNP) of Lymphocytic Choriomeningitis Arenaviruses (LCMV): Viability assay - alamar blue signal for LCMV Primary Screen (AID 1347085; calls by dose curve; tested in HEK293 reporter line; further: nearly all actives have a fitted effect of over 80% in size; further: potency means the concentration at half of the fitted maximal effect)
[5] = target: Nucleoprotein (Lymphocytic choriomeningitis virus (strain Armstrong)) (UniProt P09992); assay: qHTS for Inhibitors of the Functional Ribonucleoprotein Complex (vRNP) of Lymphocytic Choriomeningitis Arenaviruses (LCMV): LCMV Primary Screen - GLuc reporter signal (AID 1347086; calls by dose curve; further: series mostly up to about 57 µM; nearly all actives have a fitted effect of over 70% in size)
[6] = qHTS of pediatric cancer cell lines to identify multiple opportunities for drug repurposing: Primary screen for TC32 cells (AID 1347089); further: nearly all actives have a fitted effect of over 60% in size; further: potency means the concentration at half of the fitted maximal effect
Summary of the method: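 TC32 cells, 500-1,000/well in growth medium, compound-treated 48 h at 37 °C; viability from CellTiter-Glo luminescence. Primary screen: MIPE 11-point (0.78 nM–46 µM final), NPC 8-point (0.59 nM–46 µM final); confirmatory at 11-point dilutions.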

[7] = qHTS of pediatric cancer cell lines to identify multiple opportunities for drug repurposing: Primary screen for DAOY cells (AID 1347090); further: nearly all actives have a fitted effect of over 55% in size; further: potency means the concentration at half of the fitted maximal effect
Summary of the method: (§1)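 Eight- or eleven-point concentration series, 48 h treatment at 37 degrees C in growth media; readout CellTiter-Glo luminescence. Potency and efficacy were taken from the concentration-response curves.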

[8] = qHTS of pediatric cancer cell lines to identify multiple opportunities for drug repurposing: Primary screen for SJ-GBM2 cells (AID 1347091); further: potency means the concentration at half of the fitted maximal effect
Summary of the method: as §1

[9] = qHTS of pediatric cancer cell lines to identify multiple opportunities for drug repurposing: Primary screen for A673 cells (AID 1347092); further: nearly all actives have a fitted effect of over 45% in size; further: potency means the concentration at half of the fitted maximal effect
Summary of the method: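 A673 cells (500-1,000 cells/well) were treated 48 hours at 37 degrees C with compounds at 11-point (0.78 nM to 46 µM) or 8-point (0.59 nM to 46 µM) dilutions. Viability read by CellTiter-Glo luminescence; concentration-response curves fitted.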

[10] = qHTS of pediatric cancer cell lines to identify multiple opportunities for drug repurposing: Primary screen for SK-N-MC cells (AID 1347093); further: potency means the concentration at half of the fitted maximal effect
Summary of the method: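 Metabolically active cells were quantified by ATP-dependent luminescence (CellTiter-Glo, 15 min at room temperature) following 48 h treatment. Cells had been plated at 500-1,000 per well and settled for 5 h beforehand.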

[11] = qHTS of pediatric cancer cell lines to identify multiple opportunities for drug repurposing: Primary screen for NB-EBc1 cells (AID 1347095); further: potency means the concentration at half of the fitted maximal effect
Summary of the method: (§2)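 500-1,000 cells/well; 5 h pre-incubation 37 °C/5% CO2; compound pinned; 48 h; CellTiter-Glo, 15 min RT; luminescence. MIPE 11-pt from 0.78 nM, NPC 8-pt from 0.59 nM final. Bortezomib 2.3 µM final as positive control.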

[12] = qHTS of pediatric cancer cell lines to identify multiple opportunities for drug repurposing: Primary screen for BT-37 cells (AID 1347094); further: potency means the concentration at half of the fitted maximal effect
Summary of the method: as §2

[13] = qHTS of pediatric cancer cell lines to identify multiple opportunities for drug repurposing: Primary screen for U-2 OS cells (AID 1347096); further: nearly all actives have a fitted effect of over 50% in size
Summary of the method: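 Cells (500-1,000/well) in growth media were settled 5 h at 37 degrees C, then given compounds for 48 h. Viability was read as CellTiter-Glo luminescence. Primary runs used MIPE at 11 points (0.78 nM-46 µM) and NPC at 8 points (0.59 nM-46 µM); follow-ups used 11 points.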

[14] = qHTS of pediatric cancer cell lines to identify multiple opportunities for drug repurposing: Primary screen for SK-N-SH cells (AID 1347098); further: nearly all actives have a fitted effect of over 65% in size; further: potency means the concentration at half of the fitted maximal effect
Summary of the method: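 Cells (500-1,000/well) rested 5 h, then received compounds for 48 h; metabolically active cells were measured by CellTiter-Glo luminescence. Final concentrations spanned up to 46 µM (MIPE, 11-point) or 0.59 nM-46 µM (NPC, 8-point) in primary screens, 11-point in follow-ups.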

[15] = qHTS of pediatric cancer cell lines to identify multiple opportunities for drug repurposing: Primary screen for Saos-2 cells (AID 1347097); further: nearly all actives have a fitted effect of over 40% in size; further: potency means the concentration at half of the fitted maximal effect
Summary of the method: as §2

[16] = target: T1, Tyrosine-protein phosphatase non-receptor type substrate 1 (Homo sapiens) + Leukocyte surface antigen CD47 (Homo sapiens) (UniProt P78324+Q08722); assay: CD47-SIRPalpha protein protein interaction - LANCE assay qHTS validation (AID 1347057; active means well fitted curve in the direction sought with a large enough effect in the signal ratio, with a control signal flat, not every such curve was filed as active; the % refers to the signal ratio; further: series mostly up to about 38 µM)
Summary of the method: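 First, His-tagged CD47 and Eu-labelled anti-His antibody met the compound for 30 min; next, site-specifically biotinylated SIRPalpha was added for 30 min; finally streptavidin-APC was added before reading the TR-FRET ratio.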

[17] = target: T1, Tyrosine-protein phosphatase non-receptor type substrate 1 (Homo sapiens) + Leukocyte surface antigen CD47 (Homo sapiens); assay: CD47-SIRPalpha protein protein interaction - HTRF assay qHTS validation (AID 1347058; active means well fitted curve in the direction sought with a large enough effect in the signal ratio, not every such curve was filed as active; the % refers to the signal ratio; further: series mostly up to about 38 µM)
Summary of the method: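 TR-FRET read (Ch1/Ch2 ratio) of soluble extracellular CD47 and Avi-biotinylated SIRPalpha domains in PBS pH 7.4 with 0.05% IGEPAL; 7-point compound titration. Sequential 30 min room-temperature steps; non-biotinylated SIRPalpha as control inhibitor.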

[18] = target: T1, Tyrosine-protein phosphatase non-receptor type substrate 1 (Homo sapiens) + Leukocyte surface antigen CD47 (Homo sapiens); assay: CD47-SIRPalpha protein protein interaction - Alpha assay qHTS validation (AID 1347059);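 further: bead proximity luminescence from CD47 binding SIRPalpha after compound preincubation with SIRPalpha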
Summary of the method: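 Soluble extracellular domains: Avi-tag biotinylated SIRPalpha (25 nM) preincubated 30 min RT with compound, then 6His-CD47 (12.5 nM) 30 min; Ni-NTA acceptor and streptavidin donor beads (10 ug/mL) 30 min, AlphaScreen read. PBS pH 7.4, 0.05% IGEPAL.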

[19] = target: Parathyroid hormone/parathyroid hormone-related peptide receptor (Homo sapiens) (UniProt Q03431); assay: qHTS for PTHR1 Agonists: Optimization Screen against the NCGC LOPAC library (AID 1347079);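 further: GloSensor cAMP luminescence in HEK-293 GP2 cells expressing human PTHR1 with IBMX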
Summary of the method: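 Agonist readout: GloSensor cAMP luminescence, read after 15 min at room temperature. HEK-293-derived GP2 line carries PTHR1; compounds tested as a titration for 1 hr at 37C in presence of IBMX. M-PTH (1-15) served as control.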

Chain of Nucleoprotein (Lymphocytic choriomeningitis virus (strain Armstrong)) (P09992 whole entry, looked up): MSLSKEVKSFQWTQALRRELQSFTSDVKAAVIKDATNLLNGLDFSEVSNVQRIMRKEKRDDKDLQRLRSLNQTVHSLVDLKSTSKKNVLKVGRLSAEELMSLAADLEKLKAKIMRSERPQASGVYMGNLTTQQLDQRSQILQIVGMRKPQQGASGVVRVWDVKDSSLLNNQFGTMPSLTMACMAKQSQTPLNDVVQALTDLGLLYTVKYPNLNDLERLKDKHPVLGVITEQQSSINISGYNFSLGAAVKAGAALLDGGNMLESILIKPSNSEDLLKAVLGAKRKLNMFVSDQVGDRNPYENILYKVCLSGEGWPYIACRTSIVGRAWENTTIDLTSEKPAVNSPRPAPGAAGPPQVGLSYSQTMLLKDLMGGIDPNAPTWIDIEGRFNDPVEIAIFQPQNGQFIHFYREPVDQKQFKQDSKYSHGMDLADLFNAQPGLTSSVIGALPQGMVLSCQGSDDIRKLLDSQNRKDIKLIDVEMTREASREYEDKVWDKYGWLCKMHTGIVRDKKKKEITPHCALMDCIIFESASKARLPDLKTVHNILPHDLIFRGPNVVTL
T1 sequence (P78324 whole entry, looked up): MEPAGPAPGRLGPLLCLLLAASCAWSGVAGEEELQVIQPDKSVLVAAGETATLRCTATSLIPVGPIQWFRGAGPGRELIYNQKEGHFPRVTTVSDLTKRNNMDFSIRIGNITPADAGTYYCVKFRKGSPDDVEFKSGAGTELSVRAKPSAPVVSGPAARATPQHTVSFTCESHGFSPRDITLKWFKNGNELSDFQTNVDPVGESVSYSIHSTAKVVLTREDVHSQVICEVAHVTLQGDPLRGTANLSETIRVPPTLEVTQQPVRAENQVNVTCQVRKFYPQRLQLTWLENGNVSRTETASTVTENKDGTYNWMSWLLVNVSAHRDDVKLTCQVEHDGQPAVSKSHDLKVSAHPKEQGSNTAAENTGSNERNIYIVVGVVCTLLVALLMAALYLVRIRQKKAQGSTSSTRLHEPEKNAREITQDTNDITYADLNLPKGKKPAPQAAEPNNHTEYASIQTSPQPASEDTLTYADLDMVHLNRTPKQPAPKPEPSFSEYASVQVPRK
T1 sequence (Q08722 whole entry, looked up): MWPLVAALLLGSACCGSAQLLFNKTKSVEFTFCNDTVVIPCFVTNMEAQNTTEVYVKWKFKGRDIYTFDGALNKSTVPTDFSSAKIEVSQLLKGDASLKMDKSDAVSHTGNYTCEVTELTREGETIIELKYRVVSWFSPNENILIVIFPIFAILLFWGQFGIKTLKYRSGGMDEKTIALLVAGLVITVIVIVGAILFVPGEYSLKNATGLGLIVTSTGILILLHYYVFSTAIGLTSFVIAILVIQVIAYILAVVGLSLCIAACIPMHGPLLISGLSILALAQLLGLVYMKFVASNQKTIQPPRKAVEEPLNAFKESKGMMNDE
Chain of Parathyroid hormone/parathyroid hormone-related peptide receptor (Homo sapiens) (Q03431 whole entry, looked up): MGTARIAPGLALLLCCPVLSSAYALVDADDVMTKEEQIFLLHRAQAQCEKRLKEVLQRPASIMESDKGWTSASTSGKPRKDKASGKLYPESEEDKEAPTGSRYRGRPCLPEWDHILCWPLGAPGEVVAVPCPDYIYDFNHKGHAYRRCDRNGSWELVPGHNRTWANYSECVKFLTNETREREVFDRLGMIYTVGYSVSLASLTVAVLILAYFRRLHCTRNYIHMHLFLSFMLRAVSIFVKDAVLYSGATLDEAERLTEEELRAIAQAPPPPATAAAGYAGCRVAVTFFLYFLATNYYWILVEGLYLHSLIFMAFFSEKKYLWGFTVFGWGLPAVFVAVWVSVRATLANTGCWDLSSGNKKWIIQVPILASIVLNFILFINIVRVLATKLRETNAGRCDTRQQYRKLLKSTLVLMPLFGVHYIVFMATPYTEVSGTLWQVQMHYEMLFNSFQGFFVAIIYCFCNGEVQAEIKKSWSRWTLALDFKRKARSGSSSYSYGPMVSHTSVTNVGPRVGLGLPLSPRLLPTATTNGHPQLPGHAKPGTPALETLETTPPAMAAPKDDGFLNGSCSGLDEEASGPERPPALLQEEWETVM

SMILES | Potency [1] | Potency [2] | Potency [3] | Potency [4] | Potency [5] | Potency [6] | Potency [7] | Potency [8] | Potency [9] | Potency [10] | Potency [11] | Potency [12] | Potency [13] | Potency [14] | Potency [15] | outcome [16] | outcome [17] | outcome [18] | outcome [19]
Clc1ccc(CCC(Cn2ccnc2)Sc2c(Cl)cccc2Cl)cc1 (stereo not given) | 14.8 µM (active) | inactive | inactive | inactive | inactive | inactive | inactive | inactive | 23.5 µM (active) | 23.5 µM (active) | 21.1 µM (active) |  |  |  |  |  |  |  | 
Oc1cc(Cl)ccc1Oc1ccc(Cl)cc1Cl | inactive | inactive | inactive | inactive | inactive | inactive | 49.5 µM (active) | 4.42 µM (active) | 39.4 µM (active) | 27.9 µM (active) | 4.95 µM (active) | 40.9 µM (active) | inactive | 11.4 µM (active) and 27.3 µM (active) |  |  |  |  | 
C#CCN(C)[C@H](C)Cc1ccccc1 | inactive | inactive | inactive | inactive | inactive | inactive | inactive | inactive | inactive | inactive | inactive | inactive | inactive | inactive | inactive |  |  |  | 
CC[N+]1(C)CCCC(OC(=O)C(O)(c2ccccc2)c2ccccc2)C1 (stereo not given) | inactive | inactive | inactive | inactive | inactive | inactive | inactive | inactive | inactive | inactive | inactive | inactive | inactive | inactive | inactive |  |  |  | 
O=c1oc2ccccc2c(O)c1C(CC(O)c1ccc(-c2ccc(Br)cc2)cc1)c1ccccc1 (stereo not given) | inactive | inactive | inactive | inactive | inactive | inactive | inactive | inactive | inactive |  | inactive | inactive | inactive | inactive | inactive |  |  |  | 
CCCC1CCCCN1 (stereo not given) | inactive | inactive | inactive | inactive | inactive | inactive | inactive | inactive | inactive | inactive | inactive | inactive | inactive | inactive |  |  |  |  | 
O=P1(NCCCl)OCCCN1CCCl (stereo not given) | inactive | inactive | inactive | inactive | inactive | inactive | inactive |  |  | inactive | inactive | inactive | inactive | inactive | inactive |  |  |  | 
CC(=O)[C@]1(O)Cc2c(O)c3c(c(O)c2[C@@H](O[C@H]2C[C@H](N)[C@H](O)[C@H](C)O2)C1)C(=O)c1ccccc1C3=O |  | 3.98 µM (active) |  |  |  |  |  |  |  |  |  |  |  |  |  |  |  |  | 
CN(C)CCCN1c2ccccc2Sc2ccc(Cl)cc21 |  | inactive |  |  |  |  |  |  |  |  |  |  |  |  |  |  |  |  | 
CCC(COC(=O)c1cc(OC)c(OC)c(OC)c1)(c1ccccc1)N(C)C (stereo not given) | inactive | inactive | inactive | inactive | inactive | inactive | inactive |  | inactive | inactive | inactive | inactive | inactive | inactive |  |  |  |  | 
C[C@]12C/C(=C/O)C(=O)C[C@@H]1CC[C@@H]1[C@@H]2CC[C@@]2(C)[C@H]1CC[C@]2(C)O | inactive | inactive | inactive | inactive | inactive | inactive | inactive |  |  | 23.7 µM (active) |  |  | inactive |  |  |  |  |  | 
COC[C@@H](NC(C)=O)C(=O)NCc1ccccc1 | inactive | inactive | inactive | inactive | inactive | inactive | inactive | inactive | inactive |  | inactive | inactive | inactive | inactive | inactive |  |  |  | 
C[C@H]1O[C@@H](O[C@H]2[C@@H](O)C[C@H](O[C@H]3[C@@H](O)C[C@H](O[C@H]4CC[C@@]5(C)[C@H](CC[C@@H]6[C@@H]5CC[C@]5(C)[C@@H](C7=CC(=O)OC7)CC[C@]65O)C4)O[C@@H]3C)O[C@@H]2C)C[C@H](O)[C@@H]1O | inactive |  |  |  |  | 0.0374 µM (active) | 0.0133 µM (active) |  | 0.0133 µM (active) | 0.0053 µM (active) |  | 0.0098 µM (active) |  | 0.0864 µM (active) |  |  |  |  | 
C=CCN1CC[C@]23c4c5ccc(O)c4O[C@H]2C(=O)CC[C@@]3(O)[C@H]1C5 | inactive | inactive | inactive |  | inactive | inactive | inactive | inactive | inactive | inactive | inactive | inactive | inactive | inactive |  |  |  |  | 
CN(C)CCN(C)CCc1ccc(Cl)c(Cl)c1 | inactive |  |  | 21.7 µM (active) |  | inactive | inactive | inactive | inactive | 14.8 µM (active) | inactive |  | inactive |  | inactive |  |  |  | 
CC(C)CC(N(C)C)C1(c2ccc(Cl)cc2)CCC1 (stereo not given) | inactive | inactive |  | inactive | inactive | inactive | inactive | inactive | inactive | inactive | inactive | inactive | inactive | inactive |  |  |  |  | 
Clc1ccc(COC(Cn2ccnc2)c2ccc(Cl)cc2Cl)cc1 (stereo not given) | inactive | inactive | inactive | inactive | inactive | inactive |  |  | 23.5 µM (active) |  |  |  | inactive |  |  |  |  |  | 
c1ccc2c(c1)OCC(C1=NCCN1)O2 (stereo not given) |  | 14.1 µM (active) |  |  |  | inactive | 26.6 µM (active) |  | 13.3 µM (active) | 18.8 µM (active) |  |  | inactive | 13.7 µM (active) | 23.7 µM (active) | inactive | inactive | inactive | inactive
CC(C)n1c(/C=C/[C@@H](O)C[C@@H](O)CC(=O)O)c(-c2ccc(F)cc2)c2ccccc21 |  | inactive |  |  |  |  |  |  |  |  |  |  |  |  |  |  |  |  | 
C=C1C[C@@H]2[C@H](CC[C@]3(C)C(=O)CC[C@@H]23)[C@@]2(C)C=CC(=O)C=C12 | inactive | inactive | inactive | inactive | inactive | inactive | inactive | inactive |  |  | inactive |  | inactive | inactive |  |  |  |  | 
CNC(=O)N1N=C(c2ccc(N)cc2)c2cc3c(cc2CC1C)OCO3 (stereo not given) | inactive |  |  |  |  |  |  | inactive |  | 9.35 µM (active) |  |  | inactive |  |  |  |  |  | 
COc1ccc(Cc2nccc3cc(OC)c(OC)cc23)cc1OC | inactive |  | inactive | inactive |  | inactive |  |  |  |  |  |  | inactive | inactive |  |  |  |  | 
CNC(=O)c1ccc(N2C(=S)N(c3ccc(C#N)c(C(F)(F)F)c3)C(=O)C23CCC3)cc1F | inactive | inactive | inactive | inactive |  | inactive | 3.72 µM (active) | inactive | 18.7 µM (active) | 5.9 µM (active) |  | inactive |  | 19.2 µM (active) |  |  |  |  | 
Cc1cc(SCc2sc(-c3ccc(C(F)(F)F)c(F)c3)nc2C)ccc1OCC(=O)O | inactive | inactive | inactive | inactive | inactive | inactive | inactive |  | inactive |  |  |  | inactive |  |  |  |  |  | 
Cn1ccc2cc3c(cc21)CCN3C(=O)Nc1cccnc1 |  | inactive |  |  |  |  |  |  |  |  |  |  |  |  |  |  |  |  | 
